PubChem BioAssay AID778 (Sanford-Burnham Center for Chemical Genomics, 2007)
Screen size: about 96,000 compounds; about 20,000 (21%) were called active.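 The calls were made as follows: active = CYP2C19 inhibition above a set limit at 5 µM in the primary screen (cut at about 50% in these data); inactive = the rest.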 Only a sample is shown.

Target: Cytochrome P450 2C19 (Homo sapiens) (UniProt P33261)
Experiment: blockers of cytochrome P450 2C19 activity – biochemical, luminescence, ADME assay, primary screen (AID 778);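 also: plate controls were negative control wells for no effect and 2.5 mM tranylcypromine positive control for full effect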
Settings: CYP2C19 Supersomes, luciferin-H EGE luminescence, 30 min; at 5 µM; hits give high values

Chain of Cytochrome P450 2C19 (Homo sapiens) (P33261 whole entry, looked up): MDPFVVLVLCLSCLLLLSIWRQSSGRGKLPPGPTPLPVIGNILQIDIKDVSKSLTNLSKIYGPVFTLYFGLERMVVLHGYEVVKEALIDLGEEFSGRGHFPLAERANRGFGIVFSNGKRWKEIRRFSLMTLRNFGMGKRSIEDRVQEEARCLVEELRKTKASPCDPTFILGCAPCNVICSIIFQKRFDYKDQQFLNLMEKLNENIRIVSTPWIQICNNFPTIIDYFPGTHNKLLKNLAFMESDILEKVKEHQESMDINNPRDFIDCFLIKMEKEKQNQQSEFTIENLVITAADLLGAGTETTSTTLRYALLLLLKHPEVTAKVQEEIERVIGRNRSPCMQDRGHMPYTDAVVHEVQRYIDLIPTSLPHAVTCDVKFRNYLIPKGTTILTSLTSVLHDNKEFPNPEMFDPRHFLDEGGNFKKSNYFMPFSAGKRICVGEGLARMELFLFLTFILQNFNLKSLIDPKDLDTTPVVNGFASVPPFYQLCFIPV

inhibition, active:
O=C(CN1CCN(c2ccc(F)cc2)CC1)Nc1cccc(C(F)(F)F)c1 83.2%
COc1cccc(OCc2cc(/C=N/NC(=O)c3nc(Cl)c(Cl)c(N)c3Cl)ccc2OC)c1 55.4%
COc1ccc([N+](=O)[O-])cc1NC(=O)CCc1ccccc1 63.7%
Cc1ccc(F)c(NC(=O)CCc2ccccc2)c1 65.2%
CC1=C2C(=O)OC(c3ccoc3)C2(C)CCC1 (centres undefined) 78.1%
O=C(COc1ccc(S(=O)(=O)NCCc2ccccc2)cc1)N1CCCC1 81.4%
CC(=O)Nc1ccc(S(=O)(=O)NCCc2ccccc2)cc1 90.7%

inhibition, inactive:
Cc1ccc(/C=N/NC(=O)C(NC(=O)c2ccccc2)c2n[nH]c(=O)c3ccccc23)cc1 (centres undefined) 13.3%
O=C(CN1CCN(C(=O)c2ccco2)CC1)Nc1ccc(Cl)c(C(F)(F)F)c1 42.2%
O=C(O)CSCC(=O)Nc1cccc(C(F)(F)F)c1 -13.8%
Cc1ccccc1CSCCNC(=O)c1ccc(N(C)S(=O)(=O)c2ccccc2)cc1 48.7%
CCc1cc(C(c2ccccc2OC)N2CCOCC2)c(NC(=O)c2ccccc2)s1 (centres undefined) 18.9%
OCc1n[nH]c(CO)n1 1.2%
COc1ccc(/C=N\NC(=O)c2sc(N)nc2C)cc1OC 1.8%
COc1cccc(-c2cc(C(=O)N/N=C/c3ccc(OC)c(COC(C)=O)c3)c3ccccc3n2)c1 49.3%
CCN1CCC(=NNC(=O)c2ccc(C)c([N+](=O)[O-])c2)CC1 1.5%
Cc1cc([N+](=O)[O-])ccc1NCc1cccc([N+](=O)[O-])c1 -3.5%
CCN(CC)CCCNC(=O)CCc1ccccc1 7.3%
CCn1ncc(Br)c1C(=O)Nc1cc(C)ccc1F 24%
COc1ccc(OC)c(NC(=O)CC(Cc2ccccc2OC)C(=O)O)c1 (centres undefined) 1.6%
CCC(C)(C)c1ccc(Oc2ccc(NC(=O)COC(=O)C3=COCCO3)cc2)cc1 49.9%
Cc1ccc(C(=O)N/C(=C/c2ccco2)C(=O)NCCc2c[nH]c3ccccc23)cc1C 39.8%
CCOC(=O)N1CCN(C(=O)C2CCN(c3ncnc4c3sc3cccc(F)c34)CC2)CC1 24.8%
CC(C)C(=O)N1c2ccccc2NC2=C(C(=O)CCC2)C1c1ccc(N(C)C)cc1 (centres undefined) 8.1%
COC(=O)C(C)C1Sc2ccccc2NC1=O (centres undefined) 44.9%
Cn1c(=O)c(=O)n(C)c2cc(S(=O)(=O)NCCc3ccccc3)ccc21 6.1%
O=C(COc1ccc(/C=N/NS(=O)(=O)c2ccccc2)cc1)NCCc1ccccc1 -0.6%
O=C(COc1ccc(Cl)cc1)N1CCN(S(=O)(=O)c2ccc(Cl)cc2)CC1 -21%
COC(=O)[C@H](Cc1ccccc1)NC(=O)Nc1ccc(S(N)(=O)=O)cc1 -4.1%
